The panel holds about 83,000 compounds, 20% with a hit somewhere; the sample as a whole holds those more often.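 For each line, cells grew in 96-well plates with the test compound present at a single concentration for 48 hours.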 Values without a mark were called inactive. Activity calls are given as the source filed them. Rule for the calls: active = growth percent below 10; inactive = the rest.

Some test systems named below: T-47D breast; BT-549 breast; MDA-MB-435 melanoma; SW-620 colon; MCF7 breast; HCT-116 colon; HCC-2998 colon; KM12 colon.
Common to all, as to experiment: NCI-60 one-dose screen, 48 h (100 = growth as untreated, 0 = no growth, -100 = all killed)
Common to all, as to details: 10 µM

`C[C@]12CCC3c4ccc(O)cc4C[C@@H](CCCCCCCCCS(=O)CCCC(F)(F)C(F)(F)F)C3C1CC[C@@H]2O` (stereo not given in full): the growth in the experiment on T-47D breast is 41.2%; with BT-549 breast it was 86.1%; with MDA-MB-435 melanoma, 88.8%; with SW-620 colon it was 97.1%; in the experiment with MCF7 breast it was 15.9%; in the experiment on HCT-116 colon, 71.4%. The growth in the experiment on HCC-2998 colon is 87%; with KM12 colon it was 80.4%.
Regarding `O=C(NCCCNS(=O)(=O)c1ccc(Cl)cc1)Nc1ccc(-n2cc(-c3ccncc3)c(-c3ccc(Cl)c(O)c3)n2)cc1`, the growth was 22.2% in the experiment on T-47D breast; 26.6% with BT-549 breast; 28.4% in the experiment with MDA-MB-435 melanoma; 50.3% in the experiment on SW-620 colon; 13.8% in the experiment with MCF7 breast; 16.2% with HCT-116 colon. Besides, the growth in the experiment with HCC-2998 colon was 57.9%; in the experiment with KM12 colon it was 28.6%.
`OC(CCN1CCCC1)(c1ccccc1)C1CCCCC1` (stereo not given): the growth in the experiment on T-47D breast was 102%; in the experiment on BT-549 breast, 106%; in the experiment with MDA-MB-435 melanoma, 101%; with SW-620 colon, 105%; in the experiment on MCF7 breast it was 101%; in the experiment with HCT-116 colon, 104%. Moreover, the growth with HCC-2998 colon was 105%; in the experiment with KM12 colon, 101%.
Consider `Cc1cc(=O)n2nnc3cc(Cl)c(Cl)cc3n12`, for which the growth with T-47D breast is 76.3%; with BT-549 breast, 114%; in the experiment with MDA-MB-435 melanoma, 103%; in the experiment with SW-620 colon, 23.4%; in the experiment with MCF7 breast, 96.3%; in the experiment with HCT-116 colon, 91.8%. Moreover, the growth in the experiment on HCC-2998 colon is 108%; with KM12 colon, 109%.
With `Cc1c(Cl)cccc1NC(=O)CN1CCOCC1`, the growth in the experiment with T-47D breast was 96.1%; in the experiment with BT-549 breast it was 97.4%; in the experiment with MDA-MB-435 melanoma, 98.7%; in the experiment with SW-620 colon it was 94.5%; in the experiment on MCF7 breast, 98.1%; with HCT-116 colon it was 97%. For the same molecule, the growth with HCC-2998 colon is 103%; in the experiment with KM12 colon it was 97.3%.
Regarding `O=C(N/N=C/c1ccc([N+](=O)[O-])cc1)c1ccccc1Nc1cccc(C(F)(F)F)c1`, the growth with T-47D breast was 95.1%; in the experiment with BT-549 breast it was 77.8%; in the experiment on MDA-MB-435 melanoma, 103%; in the experiment with SW-620 colon it was 102%; with MCF7 breast it was 111%; in the experiment with HCT-116 colon it was 53.9%. Besides, the growth in the experiment with HCC-2998 colon is 99.5%; with KM12 colon it was 141%.
`COc1cc(-c2nn(-c3cccc(NC(=O)NCCNC(=O)c4ccccc4)c3)cc2-c2ccncc2)ccc1Cl`: the growth was -7.51% (active) in the experiment with T-47D breast; -7.03% (active) in the experiment on BT-549 breast; 2.69% (active) in the experiment with MDA-MB-435 melanoma; 11.8% with SW-620 colon; 6.01% (active) with MCF7 breast; 3.85% (active) in the experiment on HCT-116 colon. For the same molecule, the growth with HCC-2998 colon is 31.3%; in the experiment on KM12 colon, 12.2%.
As to `CCN1CCN(CCC(=O)Nc2cccc(-n3cc(-c4ccncc4)c(-c4ccc(Cl)c(OC)c4)n3)c2)CC1`, the growth in the experiment with T-47D breast was 38.8%; in the experiment with BT-549 breast it was 39.2%; in the experiment with MDA-MB-435 melanoma, -47% (active); in the experiment on SW-620 colon, 10.3%; in the experiment on MCF7 breast, 15.5%; in the experiment on HCT-116 colon it was 5.22% (active). Moreover, the growth with HCC-2998 colon was 43.8%; with KM12 colon, 15.7%.
With `Nc1ccc(/C=N/Nc2ccnc3c(O)cccc23)c2cccnc12`, the growth with T-47D breast was 98.3%; in the experiment on BT-549 breast, 80.2%; in the experiment with MDA-MB-435 melanoma, 46.8%; in the experiment on SW-620 colon it was 7.41% (active); with MCF7 breast, 31.7%; with HCT-116 colon, -0.0751% (active). The values for the growth in the experiment on HCC-2998 colon and in the experiment on KM12 colon were 60.8% and 43.3%, respectively.
Regarding `Cc1cc(C(C#N)c2ccc(Cl)cc2)c(Cl)cc1NC(=O)c1cc(I)cc(I)c1O` (stereo not given), the growth is 66.4% in the experiment on T-47D breast; 36.8% in the experiment with BT-549 breast; 55.7% in the experiment on MDA-MB-435 melanoma; 43.3% in the experiment on SW-620 colon; 43.2% in the experiment on MCF7 breast; 7.35% (active) in the experiment with HCT-116 colon. In addition, the values for the growth in the experiment on HCC-2998 colon and with KM12 colon were 17.4% and 34%, respectively.
As to `C[C@H]1[C@H](OC(=O)CCC(=O)O)O[C@@H]2O[C@]3(C)CC[C@H]4[C@H](C)CC[C@@H]1[C@@]24OO3`, the growth is 31.3% with T-47D breast; 37.9% with BT-549 breast; 9.74% (active) with MDA-MB-435 melanoma; 30.6% in the experiment with SW-620 colon; 28.4% in the experiment on MCF7 breast; 14.1% with HCT-116 colon. In addition, the figures for the growth in the experiment on HCC-2998 colon and in the experiment with KM12 colon were 48.1% and 27.1%, respectively.
For the molecule `COc1ccc(/C=C2\CCCC3C2=Nc2ccccc2NC3c2ccc(OC)cc2)cc1` (stereo not given), the growth is 101% in the experiment on T-47D breast; 79.6% in the experiment on BT-549 breast; 13.8% with MDA-MB-435 melanoma; 72.2% in the experiment with SW-620 colon; 56.1% with MCF7 breast; 38.1% with HCT-116 colon. For the same molecule, the growth with HCC-2998 colon is 104%; in the experiment with KM12 colon, 27.5%.
Consider `Oc1ccc(/C=N/N=C2c3ccccc3-c3ccccc32)c(O)c1`, for which the growth in the experiment with T-47D breast is 42.8%; in the experiment with BT-549 breast it was 78.4%; in the experiment on MDA-MB-435 melanoma, 21.5%; in the experiment on SW-620 colon, 75.4%; in the experiment with MCF7 breast it was 43.3%; in the experiment with HCT-116 colon it was 66.1%. The growth in the experiment with HCC-2998 colon was 80.9%; in the experiment on KM12 colon it was 52.2%.
In the case of `CCn1cc(CNc2ccc(C(=O)Nc3ccc4ccccc4c3)cc2)c(C)n1`, the growth in the experiment with T-47D breast was 6.54% (active); with BT-549 breast, 9.81% (active); with MDA-MB-435 melanoma, 25.6%; in the experiment on SW-620 colon it was 87.6%; in the experiment with MCF7 breast, 49%; in the experiment on HCT-116 colon, 40.5%. For the same molecule, the growth is 81.5% in the experiment with HCC-2998 colon and 55.5% in the experiment on KM12 colon.
As for `COc1cc2c(Nc3ccc(-c4ccc(N)cc4)cc3)ncnc2c(OC)c1OC`, the growth with T-47D breast was 83%; in the experiment with BT-549 breast, 85.5%; in the experiment on MDA-MB-435 melanoma it was 7.13% (active); in the experiment on SW-620 colon it was 14.4%; in the experiment with MCF7 breast, 36.1%; in the experiment with HCT-116 colon, 58.3%. Also, the growth with HCC-2998 colon was 4.99% (active); in the experiment with KM12 colon, 3.42% (active).

For the origin of these results see PubChem BioAssay (NCI).
